Test systems include K-562 leukemia; MALME-3M melanoma; MDA-MB-231 breast; RXF 393 renal; SF-268 CNS; SF-295 CNS; SF-539 CNS; UACC-257 melanoma; M14 melanoma; HCT-15 colon; HT29 colon; SNB-75 CNS; U251 CNS; PC-3 prostate; SK-MEL-5 melanoma; UACC-62 melanoma; LOX IMVI melanoma; SK-MEL-28 melanoma; SK-MEL-2 melanoma; SNB-19 CNS.
What all share (test): NCI-60 one-dose screen, 48 h (100 = growth as untreated, 0 = no growth, -100 = all killed)
Common to all, as to details: 10 µM unless noted

Structures are written as SMILES. This is part of a sample that, as a whole, favours compounds with a hit. Of some 83,000 tested, about 20% had one in any assay.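 For each line, cells grew in 96-well plates with the test compound present at a single concentration for 48 hours.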 Values without a mark were called inactive. Calls of active or inactive are those of the source. The calls were made as follows: active = growth percent below 10; inactive = the rest.

As to `CN(CC(=O)N(Cc1ccc(C2CCCCC2)cc1)c1ccc(C(=O)O)cc1)S(=O)(=O)c1c(F)c(F)c(F)c(F)c1F`, the growth in the experiment with K-562 leukemia was 1.31% (active); with MALME-3M melanoma, 62%; in the experiment with MDA-MB-231 breast, -28.7% (active); in the experiment on RXF 393 renal, -87.3% (active); in the experiment with SF-268 CNS, 67.5%; in the experiment on SF-295 CNS, 108%. The growth in the experiment with SF-539 CNS was 99.2%; in the experiment with UACC-257 melanoma, 31.6%; in the experiment on M14 melanoma, 19.9%; in the experiment on HCT-15 colon it was -46.1% (active); with HT29 colon it was -22.3% (active); in the experiment with SNB-75 CNS, 68.6%. Moreover, the growth is -25.4% (active) with U251 CNS; 10.4% in the experiment on PC-3 prostate; 86.6% in the experiment on SK-MEL-5 melanoma; -7.33% (active) with UACC-62 melanoma; -64.1% (active) in the experiment on LOX IMVI melanoma; -51.8% (active) in the experiment on SK-MEL-28 melanoma. In addition, the growth in the experiment on SK-MEL-2 melanoma is -31.7% (active).
For the compound `O=C1C[C@@H]2/C(=C(O)\C=C\c3ccccc3)C(=O)C=C[C@@H]2O1`, the growth was 14.3% with K-562 leukemia; -35.1% (active) with MALME-3M melanoma; -45.7% (active) with MDA-MB-231 breast; -92.9% (active) in the experiment with RXF 393 renal; 11.6% with SF-268 CNS; 71.2% with SF-295 CNS. For the same compound, the growth in the experiment on SF-539 CNS was -43.3% (active); in the experiment with UACC-257 melanoma, -43.4% (active); in the experiment with M14 melanoma it was -65.9% (active); in the experiment with HCT-15 colon, -7.83% (active); in the experiment with HT29 colon, -53.2% (active); with SNB-19 CNS, 58.7%. For the same compound, the growth is 1.95% (active) in the experiment with U251 CNS; 37.8% with PC-3 prostate; 39.7% in the experiment with SK-MEL-5 melanoma; -50.7% (active) with UACC-62 melanoma; -68% (active) in the experiment with LOX IMVI melanoma; -23.7% (active) in the experiment with SK-MEL-28 melanoma. Also, in the experiment with SK-MEL-2 melanoma, the growth was -35% (active).
On to `CCN1CCN(c2cc(-c3cn[nH]c3-c3cc(C)cc(OC)c3)nc(-c3cccnc3)n2)CC1`, for which the growth in the experiment on K-562 leukemia was 21.9%; with MALME-3M melanoma, 91.9%; with MDA-MB-231 breast, 58.6%; in the experiment with RXF 393 renal, 61.2%; with SF-268 CNS, 87.3%; with SF-295 CNS, 99.9%. Also, the growth was 83% in the experiment with SF-539 CNS; 84.8% in the experiment with UACC-257 melanoma; 83.1% in the experiment with M14 melanoma; 19.2% in the experiment with HCT-15 colon; 33.4% in the experiment on HT29 colon; 75.9% with SNB-75 CNS. The growth in the experiment with U251 CNS is 48.3%; with PC-3 prostate it was 100%; in the experiment with SK-MEL-5 melanoma, 81.9%; in the experiment on UACC-62 melanoma, 102%; in the experiment with LOX IMVI melanoma it was 56.7%; in the experiment on SK-MEL-28 melanoma, 87.4%. For the same compound, in the experiment with SK-MEL-2 melanoma, the growth is 93.6%.
On to `O=C(Nc1ccc(Cl)cc1)Nc1ccc(Nc2nncc3ccccc23)cc1`, for which the growth in the experiment on K-562 leukemia was 9.49% (active); in the experiment with MALME-3M melanoma, 38.5%; in the experiment on MDA-MB-231 breast, 36.6%; with RXF 393 renal, 65.7%; in the experiment on SF-268 CNS it was 42.4%; with SF-295 CNS, 17.8%. Moreover, the growth with SF-539 CNS was 33%; in the experiment on UACC-257 melanoma, 15.3%; in the experiment with M14 melanoma, 19.3%; in the experiment on HCT-15 colon it was 18.3%; with HT29 colon, 32.4%; with SNB-75 CNS it was 46.3%. Further, the growth in the experiment on U251 CNS was 18.3%; in the experiment with PC-3 prostate, 1.46% (active); with SK-MEL-5 melanoma it was 7.12% (active); in the experiment on UACC-62 melanoma, 13.4%; with LOX IMVI melanoma it was 33.6%; in the experiment on SK-MEL-28 melanoma it was 44.1%. Besides, the growth in the experiment on SK-MEL-2 melanoma was 18.9%.
Consider `CCCC[N+](CCCC)=c1ccc2nc3c(C)cc(N(CC)CC)cc3sc-2c1`, for which the growth with K-562 leukemia was -49.1% (active); in the experiment on MALME-3M melanoma, -78.6% (active); in the experiment on MDA-MB-231 breast, -29.4% (active); with RXF 393 renal, -25.8% (active); in the experiment with SF-268 CNS it was 10.4%; with SF-295 CNS, -24.4% (active). Further, the growth was -62.5% (active) with SF-539 CNS; -41% (active) with UACC-257 melanoma; 7.11% (active) in the experiment with M14 melanoma; -33.5% (active) in the experiment on HCT-15 colon; -68.6% (active) with HT29 colon; -0.166% (active) with SNB-75 CNS. The growth in the experiment on U251 CNS was -11.3% (active); with PC-3 prostate it was -13.9% (active); in the experiment on SK-MEL-5 melanoma it was -96.9% (active); with UACC-62 melanoma it was -35.7% (active); in the experiment with SK-MEL-28 melanoma it was -2.53% (active); with SK-MEL-2 melanoma, -51% (active).
Turning to `Clc1ccc2c(Nc3ccc4oc(NCCN5CCCC5)nc4c3)ccnc2c1`, the growth in the experiment with K-562 leukemia is 20.8%; with MALME-3M melanoma, 105%; in the experiment on MDA-MB-231 breast, 37.3%; in the experiment with RXF 393 renal, 81.8%; in the experiment on SF-268 CNS, 72.5%; in the experiment on SF-295 CNS, 106%. The growth in the experiment with SF-539 CNS is 47.6%; in the experiment on UACC-257 melanoma, 108%; in the experiment with M14 melanoma, 50.7%; in the experiment with HCT-15 colon, 49.3%; in the experiment on HT29 colon, 38.1%; in the experiment on SNB-75 CNS, 79.8%. Besides, the growth in the experiment with U251 CNS is 70.1%; in the experiment on PC-3 prostate it was 79.9%; in the experiment with SK-MEL-5 melanoma, 99.1%; in the experiment with UACC-62 melanoma, 94.2%; in the experiment on LOX IMVI melanoma, 29.5%; in the experiment with SK-MEL-28 melanoma, 89.6%. Also, the growth with SK-MEL-2 melanoma is 105%.
For `CCC1=C(c2ccc(OC)cc2)C(C)(C)Oc2cc(O)c(CN3CCCC3)cc21`, the growth was 19.7% in the experiment with K-562 leukemia; 77.2% in the experiment on MALME-3M melanoma; 95.8% in the experiment with MDA-MB-231 breast; 79.9% with RXF 393 renal; 88.4% in the experiment with SF-268 CNS; 51% in the experiment on SF-295 CNS. Further, the growth in the experiment with SF-539 CNS was 76.8%; in the experiment with UACC-257 melanoma, 72%; in the experiment on M14 melanoma it was 62.1%; in the experiment on HCT-15 colon, 82.2%; in the experiment with HT29 colon, 66.6%; in the experiment on SNB-75 CNS, 75%. Also, the growth was 82.5% in the experiment on U251 CNS; 70.5% in the experiment with PC-3 prostate; 67% with SK-MEL-5 melanoma; 90.1% with UACC-62 melanoma; 59.3% with LOX IMVI melanoma; 101% in the experiment on SK-MEL-28 melanoma. Also, the growth in the experiment on SK-MEL-2 melanoma was 86.3%.
Regarding `COc1ccc(C2CC(c3ccc(OC)c(OC)c3)=NN2C(=O)c2cc(OC)c(OC)c(OC)c2)cc1` (stereo unspecified), the growth with K-562 leukemia is 28.3%; with MALME-3M melanoma, 57.7%; in the experiment with MDA-MB-231 breast, 12.6%; in the experiment with RXF 393 renal, -21.4% (active); in the experiment with SF-268 CNS, 54.7%; with SF-295 CNS it was 4.28% (active). For the same compound, the growth in the experiment on SF-539 CNS was -14.5% (active); in the experiment on UACC-257 melanoma it was 66.3%; in the experiment with M14 melanoma, -11.8% (active); with HCT-15 colon it was 32.8%; in the experiment with HT29 colon, -1.1% (active); in the experiment with SNB-19 CNS, 38.9%. Moreover, the growth with U251 CNS was 26%; with PC-3 prostate, 30.5%; in the experiment with SK-MEL-5 melanoma, 5.8% (active); in the experiment with UACC-62 melanoma it was 41.9%; in the experiment on LOX IMVI melanoma, 36.1%; in the experiment on SK-MEL-28 melanoma, 70.5%. Further, the growth in the experiment on SK-MEL-2 melanoma was 12.6%.

Source of the values: PubChem BioAssay (NCI).
